Screening results: PubChem, several laboratories
A selection: hits, their analogues and other compounds. The true share with any hit is near 5%.
CHT allo act: allosteric activators of human choline transporter CHT; Q9GZV3; CHT-expressing cells, membrane potential dye, choline EC20; active compounds read high; LV-AA mutant CHT in HEK293 cells; B-score at 10 µM; 0.49% of 310,000 active; AID 488977;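 active means initial fluorescence not abnormally high and integrated response B-score, plate-corrected, over 3 SD above library mean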
AI-2 QS modul: modulators of Vibrio harveyi AI-2 quorum sensing system. Vibrio harveyi JMH597 AI-2 luminescence/OD600 ratio, 9 h; active compounds read low; strain lacks LuxN and CqsS sensors; 0 = neutral-control median. activity change, % at 7.5 µM. 0.4% of 300,000 active; in the data active means activity change below about -75%, passing the limit was not always enough;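 further: luminescence divided by OD600 gain over 9 h not by final OD600 alone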
PREPL inh: human PREPL enzyme inhibition. Q4J6C6. recombinant PREPL, fluorescence polarization activity-based probe. inhibition, % at 5.96 µM. 0.68% of 320,000 active; in the data active means inhibition above about 43%;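 further: 0% = enzyme with DMSO and 100% = wells lacking enzyme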
ALR inh: human ALR oxidase inhibition via reduced H2O2. 3.8% of 290,000 active. P55789. inhibition, % (concentration not given with the values). purified ALR, DTT oxidation, H2O2 HRP-luminol luminescence. AID 485317;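 active means mean replicate inhibition above about 79%, with every replicate also reaching it, limit read from the data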
Target sequence (P55789 whole entry, looked up): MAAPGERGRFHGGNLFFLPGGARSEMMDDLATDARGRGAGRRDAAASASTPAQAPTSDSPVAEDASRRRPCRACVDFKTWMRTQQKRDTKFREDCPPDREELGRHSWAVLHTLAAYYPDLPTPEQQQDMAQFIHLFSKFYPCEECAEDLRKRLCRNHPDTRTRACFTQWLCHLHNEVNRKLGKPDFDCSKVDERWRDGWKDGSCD
CHT block: inhibits the human high affinity choline transporter. Q9GZV3. CHT-expressing cells, membrane potential dye, choline response; active compounds read low. B-score at 10 µM. 0.86% of 310,000 active. AID 488975;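 active means B-score over 3 SD under the library average, and starting fluorescence ratio not unusually high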;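 further: choline stimulus applied at its EC90 after an EC20 pre-addition; B-score computed on integrated fluorescence ratio after choline addition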
An asterisk follows results filed as active; i = inactive; · = not tested or not shown.

SMILES | CHT allo act | AI-2 QS modul | PREPL inh | ALR inh | CHT block
O=C(NN1C(=O)/C(=C/c2ccc(O)cc2)SC1=S)c1cccc(O)c1 | i | 27.8 | -53.4 | 99.2* | -9.4*
COC(=O)c1c(NC(=O)CCc2ccc(C)o2)sc(C)c1C | i | -2.6 | -6.7 | 97.1* | i
Cc1ccc(OCCCC(=O)NCc2ccco2)c(C)c1 | i | 16.0 | 4.9 | 95.5* | i
NC(=O)c1nsc(C(=O)N(Cc2cccnc2)C(C(=O)NCc2ccc(F)cc2)c2ccc(F)cc2)c1N (stereo not given) | i | 20.3 | 15.2 | · | i
COc1ccc(C(=O)Oc2ccc(=O)n(-c3ccccc3)n2)cc1 | i | 26.9 | 40.5 | 97.5* | i
COc1ccc(NC(=O)Cn2nnc(-c3ccccc3N)n2)cc1OC | i | 8.5 | 18.0 | -7.1 | i
COc1ccc(NC(=S)Nc2ccc(Oc3ccccc3)cc2)cc1 | i | 12.6 | 12.3 | -2.0 | i
CCNC(=O)NC(=O)CSc1ccc2ccccc2c1 | i | 9.1 | 8.0 | 98.0* | i
O=C(CSc1nnc(-c2ccccn2)o1)Nc1ccccc1Cl | i | 11.8 | -4.5 | 98.6* | i
Cc1nc(-c2ccc(NC(=O)CC(C)C)cc2)cs1 | i | 8.1 | 0.2 | 99.6* | i
O=C(COC(=O)CNC(=O)c1ccc(Cl)cc1Cl)NCC1CCCO1 (stereo not given) | i | 10.2 | 5.1 | -4.0 | i
COc1ccc(N(C)S(=O)(=O)c2cccc(C(=O)Nc3nc(C)cs3)c2)cc1 | · | · | 3.6 | 97.4* | ·
COc1ccc(-c2nc(-c3cccnc3)no2)cc1OC | i | 28.5 | 0.3 | 1.5 | i
CCOc1ccc(S(=O)(=O)N2CCN(CN3C(=O)CC4(CCCC4)C3=O)CC2)cc1 | · | · | -6.3 | · | ·
O=C(c1ccco1)N1CCN(S(=O)(=O)Cc2ccccc2Cl)CC1 | i | 31.2 | 8.3 | -4.9 | i
CCCc1cc(=O)[nH]c(Nc2ccc(Cl)cc2)n1 | i | -30.1 | 4.8 | -5.9 | i
CN(C)c1ccc(CN(C(=O)c2ccco2)C2CCS(=O)(=O)C2)cc1 (stereo not given) | i | 5.0 | 3.0 | 82.4* | i
Cc1cccc(N2CCN(C(=S)Nc3ccc4nc(N5CCN(C)CC5)cc(C)c4c3)CC2)c1C | · | 9.4 | · | · | ·
Cc1ccc(NC(=O)CCS(=O)(=O)c2ccc3c(c2)NC(=O)C(C)S3)nc1 (stereo not given) | i | 15.1 | 14.1 | -6.8 | i
O=C(CSc1ccc(-c2ccccc2)nn1)c1cccs1 | i | 30.5 | -6.4 | 91.9* | i
CN(CC(=O)Nc1ccc(F)c(F)c1F)C(=O)Cc1ccc2c(c1)OCCO2 | i | 8.3 | 4.2 | 5.5 | i
CC(=O)c1ccc(NC(=O)COc2ccc3c(c2)OCO3)cc1 | i | -5.5 | -0.9 | -1.4 | i
COc1cccc(C2c3[nH]c4ccccc4c3C[C@H]3C(=O)N(C)CC(=O)N23)c1 (stereo not given in full) | i | 12.4 | -5.3 | 98.2* | i
CCN(CC)c1ccc(NC(=O)COc2ccc(-n3cnnn3)cc2)cc1 | · | · | 24.6 | 98.8* | ·
Cc1nc(SCC(=O)c2ccc(Cl)cc2)c([N+](=O)[O-])[nH]1 | i | 7.1 | 7.7 | 98.7* | i
SMILES | CHT allo act | AI-2 QS modul | PREPL inh | ALR inh | CHT block
COc1ccc(-c2nc(SC(CC(=O)NCCN3CCOCC3)c3cccs3)n[nH]2)cc1 (stereo not given) | i | 23.9 | 0.6 | 97.0* | i
Cc1cccn2c(=O)c3cc(C#N)c(=N)n(CCN4CCOCC4)c3nc12 | · | 14.0 | · | · | ·
O=C1COc2ccc3ccccc3c21 | i | 19.6 | -5.2 | -15.9 | i
O=C(CSCC(=O)N1CCOCC1)Nc1nc(-c2ccc3c(c2)OCO3)cs1 | i | 28.7 | 0.1 | 97.4* | i
CCOc1ccc(CNC(=S)N/N=C\c2ccc([N+](=O)[O-])cc2)cc1 | i | 8.6 | 5.7 | 98.6* | i
Cc1ccc(-c2csc(NC(=O)CN3CCOCC3)n2)cc1 | i | 22.9 | 1.0 | -2.9 | i
COc1cc(C2C(C#N)=C(N)Oc3n[nH]c(C)c32)ccc1OC(=O)c1ccccc1 (stereo not given) | i | 16.2 | 60.7* | 5.4 | i
Cc1cc(N=Nc2ccc(Cl)cc2)cc(CN2CCCC2)c1O | i | 24.8 | 6.2 | 99.2* | i
CSc1n[nH]c(-c2sccc2OCc2ccc(C)cc2)n1 | i | 12.5 | 4.4 | -2.9 | i
O=C(O)CCNc1ccc(NCCC(=O)O)c2c1C(=O)c1ccccc1C2=O | i | 57.7 | 21.7 | 99.2* | i
C=CCNC(=O)/C(C#N)=C/c1c(C)nn(-c2ccccc2)c1Cl | i | 4.4 | 2.8 | 96.2* | i
O=C(Cn1c(=O)n(-c2ccc(F)cc2)c(=O)c2sccc21)NC1CCCCC1 | i | 5.8 | -6.5 | · | i
